The source of these data is PubChem BioAssay.

The structures appear in SMILES notation. The source made the active and inactive calls.

Assay [1] can be described thus: small molecules captured by biotinylated probe aFSTL3 – biochemical, small-molecule microarray, fluorescence 635/667, stem cell growth factor project, primary screen (AID 1064).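 Note: measures binding of the biotinylated anti-FSTL3 antibody to printed compounds.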 Conditions: higher = more signal.
A short description of assay [2]: binders from COS7 lysate, DM2A8 probe, primary screen, torsin A project, cell lysate, small-molecule microarray, fluorescence 635/667 (AID 1065). Conditions: higher = more signal, COS7 lysate expressing mutant human TOR1A.
Assay [3] is described as follows: small molecules captured by biotinylated probe aFGF2 – biochemical, small-molecule microarray, fluorescence 635/667, stem cell growth factor project, primary screen (AID 1067).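 Note: measures binding of biotinylated aFGF2 protein to printed compounds on slides; z-score merges feature fluorescence and signal-to-noise across triplicate slides.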 As to conditions: higher = more signal.
Assay [4] in a line: small molecules captured by biotinylated probe aFGF10 – biochemical, small-molecule microarray, fluorescence 635/667, stem cell growth factor project, primary screen (AID 1071).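 Note: score merges 667 nm spot intensity and signal to noise from triplicate slides.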 Conditions: higher = more signal.
Assay [5] concerns the target Neurogenic locus notch homolog protein 2 (Homo sapiens) (UniProt Q04721). The experiment in a line: small molecules binding Notch2 protein – biochemical, small-molecule microarray, 635 nm fluorescence, stem cell growth factors, primary screen (AID 1073). As to conditions: higher = more signal.
Assay [6] has as its target Pro-neuregulin-1, membrane-bound isoform (Homo sapiens) (UniProt Q02297). Nature of the assay: small molecules binding neuregulin-1 protein – biochemical, small-molecule microarray, fluorescence 635/667, psychiatric disease protein project, primary screen (AID 1075).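 Note: score combines 667 nm spot fluorescence with signal to noise.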 As to conditions: NRG1 binding, 635 nm fluorescence, higher = more signal.
In assay [7] the test system is Neuregulin-1 EGF-like domain. The experiment in a line: small molecules binding NRG1 EGF domain – biochemical, small-molecule microarray, 635 nm fluorescence, primary screen (AID 1081).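 Note: binding of the protein to compounds printed on small-molecule microarray slides.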 Conditions: higher = more signal.
Assay [8] in a line: FRG1 expression reporter modulators in myotubes – cell-based, C2C12 myotubes, firefly/Renilla luciferase, luminescence, FRG1 inhibition for FSHD, primary screen (AID 1084). Conditions: FRG1 promoter luciferase, higher = more signal, called active from +8 up or from −8 down.
Assay [9] is described as follows: small molecules captured by biotinylated probe aFST – biochemical, small-molecule microarray, fluorescence 635/667, stem cell growth factor project, primary screen (AID 1086).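 Note: score merges 667 nm fluorescence with signal-to-noise of each printed compound spot.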 As to conditions: higher = more signal.
A short description of assay [10]: binders of probe aHhip on microarray, primary screen, stem cell growth factor project, biochemical, small-molecule microarray, fluorescence 635/667 (AID 1087).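 Note: score merges spot fluorescence at 667nm with spot signal to noise ratio.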 As to conditions: higher = more signal.

Sequence of Neurogenic locus notch homolog protein 2 (Homo sapiens) (Q04721 whole entry, looked up, canonical isoform): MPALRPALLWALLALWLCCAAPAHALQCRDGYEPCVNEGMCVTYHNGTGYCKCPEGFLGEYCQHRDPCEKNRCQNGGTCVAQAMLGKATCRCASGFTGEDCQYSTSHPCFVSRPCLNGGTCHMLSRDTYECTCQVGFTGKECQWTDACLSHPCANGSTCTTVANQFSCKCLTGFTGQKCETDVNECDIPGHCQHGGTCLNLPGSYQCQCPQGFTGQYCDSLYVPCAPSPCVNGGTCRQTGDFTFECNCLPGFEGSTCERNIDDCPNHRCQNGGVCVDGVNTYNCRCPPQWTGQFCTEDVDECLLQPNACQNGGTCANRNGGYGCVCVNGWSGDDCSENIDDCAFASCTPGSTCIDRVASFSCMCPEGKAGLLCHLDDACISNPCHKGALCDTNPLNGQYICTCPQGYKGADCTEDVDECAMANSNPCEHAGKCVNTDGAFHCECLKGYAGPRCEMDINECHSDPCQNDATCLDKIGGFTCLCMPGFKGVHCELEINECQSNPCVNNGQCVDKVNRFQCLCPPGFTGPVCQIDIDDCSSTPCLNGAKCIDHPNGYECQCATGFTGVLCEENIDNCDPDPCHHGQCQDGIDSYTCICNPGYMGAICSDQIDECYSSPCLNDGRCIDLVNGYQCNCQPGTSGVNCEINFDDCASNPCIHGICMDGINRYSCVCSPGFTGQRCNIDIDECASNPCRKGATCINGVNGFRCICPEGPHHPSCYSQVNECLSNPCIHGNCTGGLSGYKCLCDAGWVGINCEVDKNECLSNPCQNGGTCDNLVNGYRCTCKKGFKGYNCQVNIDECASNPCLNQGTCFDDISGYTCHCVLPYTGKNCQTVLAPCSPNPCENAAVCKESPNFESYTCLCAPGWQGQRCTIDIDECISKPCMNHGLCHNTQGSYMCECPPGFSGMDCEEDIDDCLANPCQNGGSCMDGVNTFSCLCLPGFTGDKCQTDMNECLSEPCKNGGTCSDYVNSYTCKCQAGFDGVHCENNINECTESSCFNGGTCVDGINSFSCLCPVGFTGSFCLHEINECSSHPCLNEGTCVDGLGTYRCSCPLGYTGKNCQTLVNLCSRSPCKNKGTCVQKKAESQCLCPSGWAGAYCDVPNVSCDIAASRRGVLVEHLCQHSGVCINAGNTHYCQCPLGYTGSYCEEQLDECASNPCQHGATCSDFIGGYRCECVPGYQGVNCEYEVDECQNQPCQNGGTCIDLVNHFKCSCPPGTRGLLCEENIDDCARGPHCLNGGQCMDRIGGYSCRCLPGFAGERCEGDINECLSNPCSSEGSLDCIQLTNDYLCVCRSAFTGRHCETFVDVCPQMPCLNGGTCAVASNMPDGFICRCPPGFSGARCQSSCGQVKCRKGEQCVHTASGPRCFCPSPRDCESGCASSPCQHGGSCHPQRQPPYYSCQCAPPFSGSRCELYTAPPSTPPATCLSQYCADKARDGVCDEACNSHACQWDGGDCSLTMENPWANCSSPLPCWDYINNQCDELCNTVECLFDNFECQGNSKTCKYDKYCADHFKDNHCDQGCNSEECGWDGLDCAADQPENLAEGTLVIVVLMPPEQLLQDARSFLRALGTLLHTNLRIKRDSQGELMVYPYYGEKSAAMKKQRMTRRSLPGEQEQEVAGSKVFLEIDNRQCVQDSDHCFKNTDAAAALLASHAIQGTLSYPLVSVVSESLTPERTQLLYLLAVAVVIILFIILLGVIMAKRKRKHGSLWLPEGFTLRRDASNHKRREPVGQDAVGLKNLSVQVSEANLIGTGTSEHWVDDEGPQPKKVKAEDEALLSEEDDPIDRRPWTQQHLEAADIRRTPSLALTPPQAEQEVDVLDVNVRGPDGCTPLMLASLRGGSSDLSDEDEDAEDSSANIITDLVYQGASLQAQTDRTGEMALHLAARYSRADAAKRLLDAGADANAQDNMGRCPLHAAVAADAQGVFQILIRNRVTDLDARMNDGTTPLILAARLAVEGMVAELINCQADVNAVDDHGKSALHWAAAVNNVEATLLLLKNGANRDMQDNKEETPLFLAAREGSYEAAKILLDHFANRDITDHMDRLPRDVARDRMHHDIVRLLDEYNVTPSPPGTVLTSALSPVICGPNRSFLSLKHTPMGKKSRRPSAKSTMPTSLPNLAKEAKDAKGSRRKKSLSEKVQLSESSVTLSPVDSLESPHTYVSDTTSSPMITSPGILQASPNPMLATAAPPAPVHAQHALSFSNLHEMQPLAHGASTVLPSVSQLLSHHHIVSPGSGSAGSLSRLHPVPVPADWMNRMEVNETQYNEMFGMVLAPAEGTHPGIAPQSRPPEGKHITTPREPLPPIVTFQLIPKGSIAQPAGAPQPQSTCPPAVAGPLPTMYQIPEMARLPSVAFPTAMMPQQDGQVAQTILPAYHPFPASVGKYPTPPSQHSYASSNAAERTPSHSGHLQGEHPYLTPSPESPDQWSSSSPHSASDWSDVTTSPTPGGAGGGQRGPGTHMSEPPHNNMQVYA
Sequence of Pro-neuregulin-1, membrane-bound isoform (Homo sapiens) (Q02297 whole entry, looked up, the tested form may be a part, canonical isoform): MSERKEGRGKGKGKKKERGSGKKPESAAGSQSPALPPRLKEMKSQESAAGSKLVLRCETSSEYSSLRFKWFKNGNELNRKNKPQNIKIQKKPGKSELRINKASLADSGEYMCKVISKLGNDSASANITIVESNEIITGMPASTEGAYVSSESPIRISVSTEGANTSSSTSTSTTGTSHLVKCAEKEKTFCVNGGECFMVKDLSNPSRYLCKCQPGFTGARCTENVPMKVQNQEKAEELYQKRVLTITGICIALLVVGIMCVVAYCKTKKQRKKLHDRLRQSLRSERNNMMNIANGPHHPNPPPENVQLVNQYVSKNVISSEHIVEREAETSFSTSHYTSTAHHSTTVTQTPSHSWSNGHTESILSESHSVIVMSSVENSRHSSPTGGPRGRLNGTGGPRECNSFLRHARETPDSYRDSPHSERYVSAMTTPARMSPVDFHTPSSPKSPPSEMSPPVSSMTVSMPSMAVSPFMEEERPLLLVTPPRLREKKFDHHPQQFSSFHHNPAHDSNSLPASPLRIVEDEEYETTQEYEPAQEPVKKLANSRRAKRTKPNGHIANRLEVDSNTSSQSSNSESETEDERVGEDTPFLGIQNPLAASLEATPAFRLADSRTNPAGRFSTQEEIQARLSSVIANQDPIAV

Regarding `COC(=O)C(CC#Cc1ccc2c(c1)[C@]1(C(=O)N2)[C@H](c2ccc(O)cc2)N2[C@H](c3ccccc3)[C@H](c3ccccc3)OC(=O)[C@H]2[C@@H]1C(=O)Nc1nc2ccccc2s1)C(=O)OC`, the composite z-score in assay [1] was -0.386; in [2] it was 0.372; in assay [3], 0.0402; in [4], 1.08; in [5] it was 1.23; in [6], 1.44. The composite z-score is 1.24 in [7], 0.313 in assay [9] and -0.0672 in assay [10]. In addition, the z-score in [8] is -0.532 (inactive).

Regarding `COCCOC(=O)N1C(=O)[C@@]2(c3cc(C#Cc4ccc(OC)cc4)ccc31)[C@H](c1ccc(O)cc1)N1[C@H](c3ccccc3)[C@H](c3ccccc3)OC(=O)[C@H]1[C@@H]2C(=O)NC[C@H](O)c1ccccc1`, the composite z-score was -0.273 in [1]; 0.101 in [2]; -0.155 in assay [3]; 0.63 in assay [4]; 1.29 in assay [5]; 1.53 in assay [6]. Further, the composite z-score in assay [7] was found to be 1.34; in [9], 0.536; in assay [10], 0.192. In addition, in assay [8], the z-score was 0.1 (inactive).

For `CCOC(=O)C[C@H]1[C@H](OC(=O)Cc2ccc3c(c2)OCO3)[C@@H](NC(=O)c2ccc3ccccc3c2)c2cc(OCCCO)ccc2N1C(=O)c1ccccc1`, the composite z-score was -0.397 in assay [1]; 0.0993 in [2]; -0.14 in assay [3]; 0.284 in assay [4]; 0.642 in assay [5]; 0.376 in [6]. For the same compound, the composite z-score in assay [7] was 1.13; in [9], 0.254; in assay [10], 0.0373. Also, the z-score in assay [8] is 0.12 (inactive).

Take `COc1ccc(CCNC(=O)[C@@]2(Sc3ccc(C)cc3)CC(=O)N(C3CCCCC3)[C@@H]2c2ccc(CO)cc2I)cc1`: the composite z-score is -0.113 in assay [1]; 0.567 in [2]; 0.0561 in [3]; 0.773 in assay [4]; 1.23 in [5]; 1.29 in assay [6]. The composite z-score in assay [7] was 1.02; in [9], 0.306; in [10], -0.0237. In addition, the z-score in [8] was -1.57 (inactive).

As for `COc1ccc(C(=O)O[C@H]2CC[C@]3(C)C4=C(CCC3C2(C)C)[C@]2(C)CC[C@H]([C@H](C)CCCC(C)C)[C@@]2(C)CC4)cc1` (stereo not given in full), the composite z-score in assay [1] is -0.581; in assay [2], 0.191; in assay [3], -0.128; in assay [4], 0.338; in [5], 0.611; in assay [6], 0.133. Also, the results for the composite z-score in assay [7], in [9] and in [10] were 0.456, 0.18 and 0.0749, respectively. The z-score in assay [8] is -1.16 (inactive).

For `COCCCNC(=O)[C@@]1(Cc2ccccc2)N=C(c2ccc(OCCCO)cc2)O[C@H]1c1ccccc1`, the composite z-score is 0.743 in assay [1]; 1.2 in assay [2]; 0.298 in assay [3]; 0.155 in assay [4]; 0.82 in assay [5]; 1.38 in [6]. The composite z-score in assay [7] was determined as 1.33; in assay [9], 1.08; in assay [10], 1.17. In addition, the z-score in [8] is -1.4 (inactive).

In the case of `O=C1OCCC/C=C\[C@H]2OC34C=CCN(Cn5nnc6ccccc65)C(=O)[C@H]3N(CCO)C(=O)[C@@H]4C12` (stereo not given in full), the composite z-score in assay [1] is -0.335; in assay [2] it was -1.46; in [3], -0.206; in [4], 0.0278; in assay [5], -0.918; in [6], 1.21. Further, the composite z-score in assay [7] was 1.16; in assay [9] it was -0.486; in assay [10] it was 0.382. Besides, in assay [8], the z-score is 0.356 (inactive).

Regarding `COC(=O)c1c(CC[C@@H](CO)NC(=O)N[C@H](Cn2cc(Cc3ccccc3)nn2)C(C)C)oc(C(C)=O)c1C(=O)OC`, the composite z-score in assay [1] is -0.234; in assay [2], 0.128; in assay [3] it was -0.119; in assay [4] it was 1.09; in assay [5] it was 0.0441; in assay [6] it was 0.0567. For the same compound, the composite z-score in assay [7] is 1.06; in assay [9], 0.059; in assay [10], -0.236. For the same compound, the z-score in assay [8] is 0.82 (inactive).

Take `CC(C)(C)OC(=O)CC[C@]1(C(=O)NCC(O)CO)COC(c2ccc(OCCCO)cc2)=N1` (stereo not given in full): the composite z-score in [1] is 0.139; in assay [2], -0.382; in assay [3], -0.0551; in [4], -0.0211; in assay [5] it was 1.13; in assay [6], 1.97. Moreover, the composite z-score in assay [7] was 1.21; in assay [9] it was 1.24; in [10], -0.0645. The z-score in assay [8] is 0.555 (inactive).

As to `O=C1OCCC/C=C\[C@H]2OC34C=CCN(Cc5ccccc5)C(=O)[C@H]3N(CCCCCCO)C(=O)[C@@H]4C12` (stereo not given in full), the composite z-score was 1.26 in assay [1]; 1.37 in assay [2]; -0.0956 in [3]; -0.437 in assay [4]; -0.793 in assay [5]; 1.31 in assay [6]. Also, the composite z-score is 1.31 in assay [7], -0.467 in assay [9] and -0.0003 in assay [10]. The z-score in assay [8] is 0.247 (inactive).

`O=C1NC(=O)C2C1C=CC(C(O)Cc1ccccc1)N2Nc1ccc(Cl)cc1Cl` (stereo not given): the composite z-score in [1] is 0.536; in assay [2], -0.169; in assay [3], -0.0374; in [4], -0.634; in assay [5], 0.614; in assay [6] it was 2. Also, the composite z-score in assay [7] was 0.371; in [9], 0.337; in [10], 0.176. Besides, the z-score in assay [8] is 1.53 (inactive).

In the case of `CCOC(=O)[C@H]1C/C=C/C[C@H](C(=O)OCC)C(=O)O[C@H]2[C@@H](OC)O[C@H](CO)[C@@H](OC(=O)Nc3cccc(F)c3)[C@@H]2OC1=O`, the composite z-score in assay [1] was -0.621; in assay [2] it was -0.125; in assay [3] it was -0.0766; in [4] it was 0.39; in assay [5] it was 0.196; in assay [6], 1.21. Also, the composite z-score was 1.15 in assay [7], 0.0218 in assay [9] and -0.444 in [10]. Further, the z-score in assay [8] was 0.15 (inactive).

As for `CCCC=C(CCC)[C@@H](NC(=O)Oc1ccc(F)cc1)c1ccc(C(=O)OC)cc1`, the composite z-score was 0.415 in assay [1]; 0.175 in assay [2]; 0.0883 in [3]; 0.48 in assay [4]; 1.52 in [5]; -0.454 in assay [6]. The composite z-score was 0.482 in assay [7], 0.794 in assay [9] and -0.121 in assay [10]. For the same compound, the z-score in assay [8] is -3.81 (inactive).

As for `COc1ccc(C(O)C2C=CC3C(=O)NC(=O)C3N2Nc2ccccn2)c2ccccc12` (stereo not given), the composite z-score in assay [1] was -0.37; in assay [2], 0.184; in assay [3], 0.0467; in assay [4], 0.246; in assay [5] it was 0.388; in [6], 1. The figures for the composite z-score in [7], in assay [9] and in [10] were 0.741, 0.119 and -0.0994, respectively. Besides, the z-score in assay [8] is 0.87 (inactive).

As to `O=C1OCCC/C=C\[C@H]2OC34C=CCN(Cn5nnc6ccccc65)C(=O)[C@H]3N(CCCCCCO)C(=O)[C@@H]4C12` (stereo not given in full), the composite z-score in assay [1] was 0.144; in [2] it was 1.57; in assay [3] it was -0.167; in assay [4], -1.04; in assay [5], -0.969; in [6], 0.0553. For the same compound, the values for the composite z-score in assay [7], in [9] and in assay [10] were 1.25, -0.582 and -0.273, respectively. In addition, the z-score in assay [8] is -0.584 (inactive).

As for `C=CCOC(=O)[C@H]1[C@@H]2C(=O)O[C@@H](c3ccccc3)[C@@H](c3ccccc3)N2[C@@H](c2ccc(OCCOC(=O)[C@H]3C[C@H]4C(=O)N[C@@H](CC(C)C)C(=O)N4[C@H]3c3ccc(O)cc3)cc2)[C@]12C(=O)Nc1ccc(I)cc12`, the composite z-score in [1] is -0.921; in [2], 1.1; in [3], -0.0355; in [4], 0.69; in assay [5], 0.82; in assay [6], 0.731. Besides, the figures for the composite z-score in assay [7], in assay [9] and in assay [10] were 1.34, -0.742 and -0.263, respectively. Further, the z-score in [8] was 1.11 (inactive).
